# From PubChem
# SW480 rerep = induces DNA re-replication in SW480 colon adenocarcinoma cells; SW480 DNA re-replication, Hoechst DNA content imaging, 48 h; Potency, µM (doses to about 46.1 µM), for inactives: at the highest dose re-replication activation, most hits filed as activators; hit rate 1.8% among 340,000; also: potency is read from the fitted curve at half-maximal effect; % of control where 0% means no effect; nearly all actives have a fitted effect of over 55% in size
#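 Image-based DNA-content assay: after two days of treatment, nuclei were labelled with the DNA dye Hoechst and imaged, and hits were compounds raising the count of nuclei showing high fluorescence intensity.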
# MCF10A rereplic = inducers of DNA re-replication in MCF 10A breast cells; MCF 10A DNA re-replication, Hoechst nuclear intensity, 48 h; Potency, µM (top dose mostly 46.1 µM), for inactives: at the highest dose activity, positive = re-replication, actives largely listed as activators; hit rate 2.9% among 350,000; AID 624296; also: potency is read from the fitted curve at half-maximal effect; % of control where 0% means no effect; nearly all actives have a fitted effect of over 50% in size
# hERG WT inh = inhibitors of human wildtype KCNH2 potassium channel; U2OS, BacMam KCNH2, thallium flux FluxOr; hits give low values; hit rate 0.37% among 340,000; activity change, % at 1.84 µM; Q12809;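 active = maximum activity change below -70%; inconclusive = maximum activity change between -70% and -50%; inactive = maximum activity change above -50%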; also: % is scaled to controls: 0 for no effect and ±100 for the full control effect
# Target sequence (Q12809 whole entry, looked up): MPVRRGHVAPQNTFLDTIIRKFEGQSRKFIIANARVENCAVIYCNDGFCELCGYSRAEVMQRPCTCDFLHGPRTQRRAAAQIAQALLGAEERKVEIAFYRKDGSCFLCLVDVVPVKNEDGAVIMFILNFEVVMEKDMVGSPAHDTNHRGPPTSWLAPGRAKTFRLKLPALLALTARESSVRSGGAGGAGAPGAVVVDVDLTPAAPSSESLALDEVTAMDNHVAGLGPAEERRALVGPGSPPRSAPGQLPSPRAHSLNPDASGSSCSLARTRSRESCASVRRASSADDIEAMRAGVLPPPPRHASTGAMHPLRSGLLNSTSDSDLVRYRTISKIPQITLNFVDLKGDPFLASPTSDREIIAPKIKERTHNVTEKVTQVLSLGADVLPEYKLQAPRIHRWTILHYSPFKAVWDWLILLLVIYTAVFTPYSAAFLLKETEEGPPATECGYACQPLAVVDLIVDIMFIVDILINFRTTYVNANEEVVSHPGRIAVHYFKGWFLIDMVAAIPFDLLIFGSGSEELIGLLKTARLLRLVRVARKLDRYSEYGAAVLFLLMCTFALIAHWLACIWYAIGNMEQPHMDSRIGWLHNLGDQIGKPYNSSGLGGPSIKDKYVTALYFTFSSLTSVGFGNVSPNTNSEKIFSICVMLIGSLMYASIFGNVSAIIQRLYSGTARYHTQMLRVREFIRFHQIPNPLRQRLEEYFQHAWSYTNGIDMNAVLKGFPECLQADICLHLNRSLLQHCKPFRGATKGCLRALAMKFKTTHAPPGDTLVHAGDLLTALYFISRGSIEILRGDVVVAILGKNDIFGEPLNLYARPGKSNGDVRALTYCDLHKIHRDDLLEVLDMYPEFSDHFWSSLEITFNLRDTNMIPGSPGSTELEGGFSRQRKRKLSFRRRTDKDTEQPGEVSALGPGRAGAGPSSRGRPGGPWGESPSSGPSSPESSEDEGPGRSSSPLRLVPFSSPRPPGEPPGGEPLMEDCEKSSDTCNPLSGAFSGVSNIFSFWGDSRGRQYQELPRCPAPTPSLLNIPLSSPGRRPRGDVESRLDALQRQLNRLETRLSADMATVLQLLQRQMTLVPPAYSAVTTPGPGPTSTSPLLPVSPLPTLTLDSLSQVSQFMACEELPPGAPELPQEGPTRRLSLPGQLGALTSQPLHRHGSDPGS
#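 U2OS cells were transduced with wild-type KCNH2 virus (2.03 x 10^8 / mL) for 4 h at room temperature, then cultured overnight at 37 C. Thallium flux was read with FluxOr dye. Rate constants were normalized to DMSO controls.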
# KCNH2 3.1 block = inhibitors of human KCNH2 3.1 potassium channel isoform; U2OS KCNH2 3.1, thallium flux FluxOr; hits give low values; activity change, % (tested at about 1.8 µM); hit rate 0.95% among 340,000;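 active = maximum activity change below -70%; inconclusive = maximum activity change from -70% to -50%; inactive = maximum activity change above -50%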;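 also: thallium influx rate constant from kinetic fluorescence after stimulation buffer; % is scaled to controls: 0 for no effect and ±100 for the full control effect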
#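 Channel expression came from 3.1 mutant virus (1.77 x 10^8 /mL) applied to suspended U2OS cells for 4 h. Flux was tracked with FluxOr dye plus Red40 quencher, and kinetic rate constants normalized to controls.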
# KB-V1 cytotox = KB-V1 MDR subline cytotoxicity; KB-V1 MDR cells viability, CellTiter-Glo, 72 h; Potency, µM (doses to about 46.1 µM), most hits filed as cytotoxic; hit rate 3.4% among 400,000; also: potency is read from the fitted curve at half-maximal effect; % is scaled to controls: 0 for no effect and ±100 for the full control effect; nearly all actives have a fitted effect of over 60% in size
#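 qHTS viability screen in drug-selected KB-V1 MDR cells: 72 h compound treatment at 37 degrees C, ATP luminescence end point.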
# KB-3-1 tox = KB-3-1 parental cell cytotoxicity; Potency, µM (highest dose often 46.1 µM), usual class: cytotoxic; KB-3-1 viability, CellTiter-Glo ATP luminescence, 72 h; hit rate 1.4% among 400,000; AID 1347075; also: potency is read from the fitted curve at half-maximal effect; % is scaled to controls: 0 for no effect and ±100 for the full control effect; nearly all actives have a fitted effect of over 60% in size
#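 Screening of KB-3-1 cells (DMEM, 10% FBS, phenol-red free) ran from lowest to highest compound concentration; after 72 h at 37 °C viability was read luminescently and curves fitted.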
# * hit, by the source's call; i = inactive; ? = inconclusive; . = not tested or not shown; [ ] = dose if it differs, or a comment. In the library only some 7.6% were active in any assay of this set; here they are far more common. Unless noted, calls follow the shape of the dose curve; as a rule, active = well fitted curve in the direction sought with a large enough effect; inconclusive = small, poorly fitted or top-dose-only effect, or another doubt; inactive = no such curve, though single readings can be large; an effect the other way counts as inactive or inconclusive.
SMILES,SW480 rerep,MCF10A rereplic,hERG WT inh,KCNH2 3.1 block,KB-V1 cytotox,KB-3-1 tox
CC(C)NC(=O)C1(C)CSCC(=O)N1CC(F)(F)F (stereo unspecified),.,.,.,.,i,i
OC(Cc1ccc2ccccc2n1)c1c(Cl)cccc1Cl (stereo unspecified),.,.,.,.,i,i
Cc1ccc(-n2c(C)cc(C(=O)COC(=O)c3c(C)noc3C)c2C)cc1,16%,18%,7,12,6.5µM*,18µM*
Cc1cccc(-c2nc(CN3CCCC(C(=O)NC4CCC(C)CC4)C3)c(C)o2)c1 (stereo unspecified),?,?,10,-26,21µM*,i
CCOCCCn1c(C)nc2c(c1=O)c1nc3ccccc3nc1n2CCC1=CCCCC1,?,?,-1,-4,18µM*,?
COc1ccccc1C(=O)NC1(C(F)(F)F)C(=O)Nc2c1c(=O)[nH]c(=O)n2-c1ccc(F)cc1 (stereo unspecified),.,.,.,.,i,i
O=C(N/N=C/c1cccs1)c1n[nH]c2c1CCCC2,?,?,-1,-1,?,?
CCOC(=O)c1c(NC(=O)/C=C/c2ccc(OCC)cc2)sc2c1CCC2,.,.,.,.,i,i
CCOC(=O)C(NC(=O)Nc1ccc(F)cc1)(OCC)C(F)(F)F (stereo unspecified),-5%,4%,2,2,i,i
CCC(=O)Nc1nnc(SCC(=O)Nc2ccc3c(c2)OCO3)s1,-5%,-1%,8,-6,i,i
COc1ccc(-c2csc(-c3ccc(O)cc3)n2)cc1,7.3µM*,15µM*,6,-16,2.6µM*,4.1µM*
COC(=O)C1=C(CN2CCN(C)CC2)NC(=O)NC1c1cc(C)ccc1C (stereo unspecified),1%,1%,39,16,i,i
Cc1ccc(C(c2sc3nc(-c4ccco4)nn3c2O)N2CCN(Cc3ccccc3)CC2)cc1 (stereo unspecified),.,.,.,.,i,i
COc1cc(/C=C(\C#N)C(N)=O)ccc1OS(=O)(=O)c1ccc(C)cc1,?,16%,-1,-1,i,i
CCCCCCn1c(=O)c(-c2ccccc2)c(O)c2ccccc21,-6%,2%,3,-4,i,i
CC(C)c1ccc(NC(=O)CSc2nnc(-c3ccccn3)n2C)cc1,-13%,-2%,1,5,5.2µM*,i
O=C(C[n+]1ccccc1)c1ccc(O)c(O)c1,.,.,.,.,i,i
CC(Cc1cccs1)NC(=S)Nc1ccc(Cl)cc1 (stereo unspecified),5%,21µM*,15,.,i,i
CCN1CCN(C(=O)C2CCN(Cc3cc(Cl)ccc3O)CC2)CC1,-12%,12µM*,-8,14,i,i
CC1Cc2nc(SCC(=O)N3CCc4ccccc43)n(C)c(=O)c2S1 (stereo unspecified),-4%,7%,-22,9,2.6µM*,i
Cc1ccc(-c2nnc3ccccc3c2C(=O)Nc2ccccc2F)cc1,.,.,.,.,i,i
COc1cccc(-c2cnc3c(NC=O)cc(-c4ccccc4Oc4ccccc4)cn23)c1,.,.,.,.,21µM*,?
O=C(COC(=O)CCc1ccccc1)NNC(=O)c1ccccc1,-4%,-1%,-2,-2,i,i
CC(/C=N/NC(=S)Nc1cccc(S(=O)(=O)N(C)C)c1)c1ccccc1 (stereo unspecified),-7%,-3%,-4,-2,21µM*,i
O=C(N/N=C/c1ccc(Sc2nc3ccccc3[nH]2)o1)c1ccncc1,-6%,10%,3,6,i,i
SMILES,SW480 rerep,MCF10A rereplic,hERG WT inh,KCNH2 3.1 block,KB-V1 cytotox,KB-3-1 tox
O=C(Cn1cccc1C(=O)c1ccccc1)NCc1ccccc1,2%,10%,-10,-11,23µM*,i
COc1cccc(/C=C/C(=O)NNC(=O)CCN2CCN(Cc3ccccc3)CC2)c1,3.7µM*,?,13,-31,i,23µM*
Cc1ccc([C@H]2C[C@@H](n3cc(C4CC4)nn3)[C@H](O)CN2CC2CCCCC2)cc1,.,.,3,-2,?,21µM*
CSc1ccc(NC(=O)N2CC=C(n3c(=O)[nH]c4ccccc43)CC2)cc1,?,?,0,15,16µM*,16µM*
C=CCn1c(O)c(N=NC(=O)CNC(=O)c2ccco2)c2ccccc21,16µM*,18µM*,-3,9,?,?
CC(=O)c1c(CSc2ccccc2)oc2ccc(O)c(CN(C)C)c12,13µM*,?,16,-12,i,i
O=C(O)c1ccccc1N=Nc1c(O)[nH]c2ccc([N+](=O)[O-])cc12,-8%,-1%,-3,-127*,i,i
O=C(O)CC1c2ccccc2CCN1S(=O)(=O)c1cccs1 (stereo unspecified),-17%,0%,21,20,i,i
CCC1C(O)=C(c2ccccn2)C(=N)N1c1ccccc1 (stereo unspecified),18µM*,13µM*,1,2,i,i
CN(C)c1ccc(NC(=O)c2ccc3c(c2)nnn3C)cc1,16µM*,?,.,-1,i,i
COc1ccc(NC(=O)CSCC(=O)N(C)CC(=O)Nc2ccc(Cl)c(C(F)(F)F)c2)cc1,?,28%,-4,-8,i,i
C/C(=N\NC(=O)CNc1cccc(Cl)c1C)c1cccs1,18µM*,20%,-14,3,i,i
Cc1ccccc1NC(=O)CCCSc1nc2ccccc2s1,0%,13%,1,-2,15µM*,i
COc1ccccc1N1CCN(C(=O)c2ccc3nc(-c4ccco4)c(-c4ccco4)nc3c2)CC1,?,23µM*,4,-15,23µM*,?
NNC(=O)COc1ccc2oc3c(c2c1)CCCC3,-4%,?,7,1,i,i
Cc1ccc(CSC(Nc2ccc(F)cc2)=C(C#N)C#N)cc1,?,13µM*,-6,-15,13µM*,?
CC(=O)Nc1cc(C(=O)N(C)Cc2ccco2)ccc1Sc1ccc(Cl)cc1,-34%,?,7,-1,2.9µM*,i
CCN(CC)CCCN(C(=O)c1ccc(OC)cc1)c1nc(-c2ccc(OC)cc2)cs1,?,?,?,-95*,i,?
CCOC(=O)c1cccc(Nc2ncnc3ccc(C)cc23)c1,-3%,-1%,13,-85*,?,?
